PubChem BioAssay AID504332 (National Center for Advancing Translational Sciences (NCATS), 2011)
Among all 350,000 compounds or so, about 31,000 (8.9%) were called active. Inconclusive results (about 15%) are left out. Calls come from the whole dose curve; as a rule, active = well fitted inhibition curve with a large enough effect; inconclusive = small, poorly fitted or top-dose-only effect; inactive = no such curve, though single readings can be large or run the other way. The entries come from a sample that favours actives as a whole. Some structures have more than one record in an assay (separate samples or runs), and their calls can disagree.

molecular target: Histone-lysine N-methyltransferase EHMT2 (Homo sapiens) (UniProt Q96KQ7); experiment: qHTS Assay for Inhibitors of Histone Lysine Methyltransferase G9a; details: G9a H3K9 monomethylation, AlphaScreen, 2 h; series mostly up to 59 µM; note: nearly all actives have a fitted effect of over 75% in size
Sequence (Q96KQ7 913-1193 limits assumed): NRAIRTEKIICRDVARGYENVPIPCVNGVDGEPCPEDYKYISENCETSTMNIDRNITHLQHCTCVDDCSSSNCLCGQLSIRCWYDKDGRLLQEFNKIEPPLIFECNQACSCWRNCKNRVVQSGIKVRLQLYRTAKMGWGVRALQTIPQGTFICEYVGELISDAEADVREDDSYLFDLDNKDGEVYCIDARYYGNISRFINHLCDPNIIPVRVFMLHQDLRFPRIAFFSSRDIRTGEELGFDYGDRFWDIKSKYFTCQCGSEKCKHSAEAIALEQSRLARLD
How it was run: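 Readings reflect AlphaScreen signal from monomethyl-H3K9 antibody detection. HMT at 20 nM; substrate b-H3K9 500 nM; cofactor SAM 20 uM; 2 h RT reaction; compounds tested as titrations in qHTS with 15 min preincubation.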
% is set by controls: 0 for no effect and ±100 for the full control effect; potency is the fitted concentration of half-maximal effect.

Potency, inactive:
CC(=O)NC12CC3CC(C1)CC(C(=O)N1CCN(C(=O)c4ccco4)CC1)(C3)C2
COc1cccc(NC(=O)N2CCN(C(=O)c3nsc4ccccc34)CC2)c1
CCN(CC(=O)Nc1ccc(OC)cc1)C(=O)c1ccc(Cl)c(S(=O)(=O)N2CCCC2)c1
Cn1c(C(=O)N2CCC(C(=O)N3CCN(c4ccccc4)CC3)CC2)cc2sccc21
CCOC(=O)C1CN(S(=O)(=O)c2ccc(OC)cc2)c2cc(Cl)ccc2O1 (configuration not stated)
CCCn1nnc2sc3c(c2c1=O)CCC(C)C3 (configuration not stated)
CC(C)c1ccc(N(C(=O)c2ccco2)C(C(=O)NC2CCCC2)c2cccnc2)cc1 (configuration not stated)
Cc1ccc(-c2cn3c(n2)sc2cc(C(=O)NCc4cccs4)ccc23)c(C)c1
CNC(=S)N1N=C(c2ccccc2)CC1c1ccc(Br)cc1 (configuration not stated)
Cc1ccccc1NC(=O)Cn1c(=O)n(CCc2ccccc2)c(=O)c2ccccc21
Cn1c(Nc2ccccc2)cc(=O)n(C)c1=O
CCCCN(CC)C(=O)c1ccc2c(c1)OCO2
COc1cc(C)ccc1OCCSc1nc2ccc(NC(=O)c3ccc(C)cc3)cc2s1
O=C(NCCSc1ccccc1)c1ccco1
CC(=O)c1ccc(Cc2ncc(C(F)(F)F)cc2Cl)s1
CCOc1ccccc1-n1c(SCC(=O)NCc2ccco2)nnc1-c1ccncc1
O=C(NCCS(=O)(=O)c1ccc(Br)cc1)c1ccccc1Cl
Cc1ccnc(N2CCCC(C(=O)NC3CC3)C2)n1 (configuration not stated)
Cc1cccc(NC(=O)CSc2nc(-c3ccco3)cc(C(F)(F)F)n2)c1C
O=C(CNC(=O)c1cccs1)N/N=C/c1cccc(Br)c1
O=C(CCC(=O)c1ccccc1)NCc1cccc(C(F)(F)F)c1
COc1ccc(N2CC(C(=O)NCCS(=O)(=O)N3CCN(c4ccccc4)CC3)CC2=O)cc1 (configuration not stated)
Fc1cccc(-n2ncc3c2ncn2nc(-c4ccccc4Cl)nc32)c1
COc1ccc(-c2nn3c(=O)cc(CN4CCN(C(=O)c5ccc(OC)c(OC)c5)CC4)nc3s2)cc1
CN(CC(=O)Nc1cccc(F)c1)C(=O)CC1CCCC1
CCc1sc(C(=O)N2CCN(CC(=O)Nc3cccc(F)c3)CC2)cc1C
CCOC(=O)c1[nH]c(C)c(CCC(=O)NCc2ccccc2C)c1C

Potency, active:
O=S(=O)(N/N=C\c1cccn1-c1ccccc1)c1ccc2ccccc2c1 31.6 µM
COc1ccc(Cl)cc1S(=O)(=O)N1CCN(CC(=O)C(C)(C)C)CC1 44.7 µM
Cc1cc(OCCN2CCCC2)cc(C(C)C)c1 11.2 µM
O=C(O)C1CCCN1S(=O)(=O)c1ccc2c(c1)CCC2 (configuration not stated) 56.2 µM
O=C(CSc1nnc(Nc2ccccc2F)s1)NC1CCCC1 8.91 µM
COc1cc(C(=S)N2CCOCC2)cc(OC)c1OC(=O)c1cc([N+](=O)[O-])cc([N+](=O)[O-])c1 31.6 µM
CCN(/N=C/c1ccc(N(C)C)cc1)c1nc2ccccc2[nH]1 2.82 µM
Cc1ccc(N/N=C2\COC(C)(C)CC2=O)cc1 44.7 µM
COc1ccc(CCN(C)C(=O)C2CCCN(Cc3ccc(OC)c(OC)c3)C2)cc1OC (configuration not stated) 5.01 µM
CCC(=O)c1ccc(OCC(O)CN2CC(C)OC(C)C2)cc1 (configuration not stated) 14.1 µM

activity, negative = inhibition, inactive:
CCN(CC)c1ccc(S(=O)(=O)N2CCCCC2)cc1NC(=O)C1=COCCO1 -30.4% [at 102 µM]
CCCCn1c(N)c(N(CC(C)C)C(=O)c2ccc(Br)o2)c(=O)[nH]c1=O -3.52% [at 102 µM]
COc1ccc(C(=O)N2CCN(c3ccc(C(C)=O)cc3F)CC2)cc1S(=O)(=O)NC1CC1 15.5% [at 2.33 µM]
O=c1c2ccccc2nc2n1C(CSCc1cccc(C(F)(F)F)c1)CS2 (configuration not stated) -8.59% [at 102 µM]
Cn1c2cc(B(O)O)sc2c2cnn(Cc3ccccc3F)c(=O)c21 0.244% [at 12.7 µM]
COc1cc(C)c(C)cc1S(=O)(=O)N1CCCc2ccccc21 87% [at 102 µM]
COc1ccc(CCN(C)C(=O)C2CCCN(Cc3ccc(OC)c(OC)c3)C2)cc1OC (configuration not stated) -16.1% [at 0.501 µM]
O=C(c1ccncc1)N1CCN(S(=O)(=O)c2cccc([N+](=O)[O-])c2)CC1 14.7% [at 102 µM]
CO[C@H]1[C@@H]2C=CO[C@@H](O[C@H]3O[C@@H](CO)[C@H](O)[C@@H](O)[C@@H]3O)[C@@H]2[C@@]2(CO)O[C@@H]12 -4.51% [at 2.33 µM]
COc1ccccc1CN1CCNC(=O)C1CC(=O)N(C)CC1CCOCC1 (configuration not stated) 13.6% [at 0.0925 µM]
